TDP1 cell noCPT: qHTS for Inhibitors of human tyrosyl-DNA phosphodiesterase 1 (TDP1): qHTS in cells in absence of CPT; DT40 Tdp1-/- hTDP1 cells, no CPT, ATP luminescence, 48 h; Potency, µM (titrated, usually from 46.2 µM), for the others: at the top dose activity change, negative = growth inhibition, most hits filed as inhibitors; 420,000 tested, 15% active; AID 686978, 2013; also: potency is read from the fitted curve at half-maximal effect; nearly all actives have a fitted effect of over 55% in size
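Chicken DT40 Tdp1-/- cells complemented with human TDP1, screened without camptothecin (DMSO vehicle only), 400 cells/well. Compounds pin-transferred, cells incubated at 37 °C for at least 48 hr. Growth read as ATP-dependent luminescence (CellTiter-Glo, 30 min at RT).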
HT1080 IDH1KD tx: toxicity to HT-1080 IDH1 knockdown cells (counter line) | Potency, µM (titrated, usually from 46.1 µM), for inactives: top-dose activity, negative = toxicity, most hits filed as cytotoxic | HT-1080 IDH1 knockdown viability, ATP luminescence, 48 h | AID 686971 | 360,000 tested, 2% active;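 also: potency is read from the fitted curve at half-maximal effect; 0% = DMSO wells and -100% = cell-free medium wells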
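Assay cells: HT-1080 with IDH1 knockdown, 750 per well, RPMI/5% FBS. Exposure: 48 h at 37 °C following 2 h pre-incubation. Read: CellTiter-Glo luminescence; fitted concentration-response, curve class assigned.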
IL1B secr inh: inflammasome signaling inhibition, IL-1 beta readout | activity change, % at 57.5 µM | 360,000 tested, 4.7% active | THP-1 LPS/ATP IL-1B secretion, AlphaLISA, 16 h; hits give low values; in the data active = activity change below about -50%; inconclusive = mostly about -30% to -49%
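Secreted IL-1B measured by AlphaLISA bead assay after 16 h compound exposure of THP-1 cells; compounds (final up to 57.5 uM) added 1 h before LPS (250 ng/mL) and ATP (1.25 mM) stimulation; lower signal means less secretion.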
DT40 TDP1 CPT: growth inhibition of DT40 Tdp1-/-;hTDP1 cells with camptothecin (screen for TDP1 inhibitors) | chicken DT40 Tdp1-/-;hTDP1 cells + 20 nM CPT, ATP luminescence, 48 h | Potency, µM (doses to about 46.2 µM), for inactives: at the top dose activity change, negative = growth inhibition, actives largely listed as inhibitors | 420,000 tested, 12% active | AID 686979; also: potency is read from the fitted curve at half-maximal effect; nearly all actives have a fitted effect of over 55% in size
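Chicken DT40 Tdp1-/- cells complemented with human TDP1, 400 cells/well, exposed to compounds plus 20 nM camptothecin for at least 48 h at 37 C; viability read as ATP content by CellTiter-Glo luminescence.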
uPA generation: inhibitors of cell surface uPA generation | cell surface uPA generation assay, qHTS | 330,000 tested, 0.31% active | Potency, µM (doses to about 38.3 µM), without a hit: at the top dose activity change, negative = inhibition, actives largely listed as inhibitors; active = well fitted inhibition curve with a large enough effect; inconclusive = small, poorly fitted or top-dose-only effect; inactive = no such curve, though single readings can be large or run the other way; tested in mouse RAW 264.7 cells; also: potency is read from the fitted curve at half-maximal effect; nearly all actives have a fitted effect of over 55% in size
HT1080-NT tox: kills 2HG-producing HT-1080-NT fibrosarcoma cells; HT-1080-NT fibrosarcoma viability, CellTiter-Glo ATP luminescence, 48 h; AID 686970; 360,000 tested, 1.6% active; Potency, µM (series often up to 46.1 µM), inactives show top-dose activity, negative = less viability, actives largely listed as cytotoxic;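 also: NT is the 2HG producing partner of a matched IDH1 knockdown line; potency is read from the fitted curve at half-maximal effect; 0% = DMSO-treated cells and -100% = media-only wells without cells; nearly all actives have a fitted effect of over 55% in size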
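HT-1080-NT; 750 cells/well; 5% FBS RPMI; 48 h compound, 37 degrees C; CellTiter-Glo luminescence; curve fitting and curve-class assignment.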
* = called active by the depositor; u = inconclusive; x = no result given; ! = not active in a repeat; [ ] = another dose, or the depositor's remark. The list is not random: actives were taken first. Their share in the collection is about 19%. Unless noted, calls follow the shape of the dose curve; as a rule, active = well fitted curve in the direction sought with a large enough effect; inconclusive = small, poorly fitted or top-dose-only effect, or another doubt; inactive = no such curve, though single readings can be large; an effect the other way counts as inactive or inconclusive. Unless noted, % is scaled to controls: 0 for no effect and ±100 for the full control effect.

SMILES	TDP1 cell noCPT	HT1080 IDH1KD tx	IL1B secr inh	DT40 TDP1 CPT	uPA generation	HT1080-NT tox
CCCCn1c(C)c(C(=O)O)c2cc(OC)ccc21	-9.1%	10.3%	-0.1	-30.4%	-3.1%	4.7%
COc1cccc(CN2CCC(n3nccc3NC(=O)CCOc3ccccc3)CC2)c1O	-21.3%	-7.3%	-15.2	u	0.3%	-3.3%
O=S(=O)(c1ccc(Cl)cc1)N1Cc2ccccc2-n2nncc2C1	u	-6.3%	45.6	u	x	-11.0%
O[C@H]1C2CCC1C(N1CCCCC1)CC2 (stereo not given in full)	4.0%	-6.5%	-5.6	11.0%	4.6%	-2.4%
C[C@H]1C(=O)O[C@@H]2CCN3CC=C(COC(=O)[C@](C)(O)[C@]1(C)O)[C@H]23	u	7.8%	3.7	11.6µM*!	-13.7%	23.0%
CC(C)CNc1c2c(nc3ccccc13)CCC2	18.4µM*	-22.5%	-60.2*	u	-10.0%	-6.8%
COc1ccc(/C=N\N=C(N)N)cc1	16.4µM*	0.4%	-9.8	u	-9.8%	-2.1%
C[C@H]1COC(=O)[C@H](Cc2ccc(F)cc2)CC/C=C/C[C@@H](CC(=O)N(CCO)Cc2ccccc2)C(=O)N1	18.4µM*	8.3%	18.3	23.1µM*	2.6%	6.9%
O=C1N[C@H](Cc2ccccc2)COC(=O)[C@H](Cc2ccc(F)cc2)CC/C=C/C[C@H]1CC(=O)N(CCO)Cc1ccccc1	23.1µM*	-24.0%	0.0	u	u	-22.0%
CC[N+]12CCC(CC1)C(=C(c1ccccc1)c1ccccc1)C2	16.4µM*	-8.5%	0.0	u	-7.3%	-11.7%
CCOc1ccccc1Nc1nc(-c2sc(NC(=O)c3ccco3)nc2C)cs1	14.6µM*	-11.0%	20.8	14.6µM*	u	1.9%
CCOC(=O)C(O)(c1ccc(N(C)C(=O)c2ccc(Cl)c(Cl)c2)cc1)C(F)(F)F (stereo not given)	13µM*	0.7%	19.1	20.6µM*	-3.1%	4.2%
CC1=C/C(=C(/c2cc(C)c(O)c(Br)c2)c2ccccc2S(=O)(=O)O)C=C(Br)C1=O	u	u	-70.7*	u	-4.7%	u
COC(=O)C1=C(c2ccc3ccccc3c2)C[C@@H]2CC[C@H]1N2C(=O)NC1CC1	9.2µM*	2.9%	31.9	14.6µM*	2.6%	8.6%
O=C(O)C1C2CC3CC(C2)CC1(n1ncc(N2CCC4(CC2)OCCO4)c(Cl)c1=O)C3 (stereo not given)	-1.0%	20.0%	-6.0	0.5%	3.3%	26.6%
O=c1cc(CNc2cc(C(F)(F)F)cc(C(F)(F)F)c2)nc2sccn12	u	u	-70.8*	u	u	u
O=C1NC(=O)C(CCc2ccccn2)(Cc2ccc3c(c2)OCO3)C(=O)N1CCc1ccccc1 (stereo not given)	u	-4.2%	-11.9	u	4.5%	-11.1%
NC(CO)Cc1ccccc1 (stereo not given)	-20.9%	x	x	-7.2%	x	x
O=C(O)CNCP(=O)(O)O	2.9%	x	x	-4.2%	x	x
CN(C)c1ccccc1	15.7%	-5.0%	4.7	2.0%	x	10.8%
COc1ccc(NC(=O)Nc2ccc3c(c2)C(=O)N([C@H](C)CO)C[C@H](C)[C@@H](CN(C)S(=O)(=O)c2ccc(F)cc2)O3)cc1	u	-4.3%	-3.6	u	-9.9%	3.4%
COc1ccc(CCn2c(O)c(C=Nc3ccc(F)cc3)c(=O)[nH]c2=O)cc1OC	u	-3.4%	-0.7	u	19.5%	3.0%
COc1ccc(C2=CC(c3ccc4c(c3)OCO4)c3c(c4ccccc4oc3=O)O2)cc1OC (stereo not given)	20.6µM*	u	-21.0	14.6µM*	-12.1%	u
CN1CCN(C(=O)COc2ccc(S(=O)(=O)Nc3ccc(F)cc3)cc2)CC1	16.7%	11.5%	22.5	-10.3%	0.8%	9.7%
C[C@H](CO)N1C[C@H](C)[C@@H](CN(C)Cc2ccc(Cl)c(Cl)c2)Oc2c(NC(=O)C3CC3)cccc2C1=O	23.1µM*	-4.0%	-83.8*	16.4µM*	u	-29.7%
SMILES	TDP1 cell noCPT	HT1080 IDH1KD tx	IL1B secr inh	DT40 TDP1 CPT	uPA generation	HT1080-NT tox
COc1c(C)cc(C(=O)C2CCCN(Cc3cnc(C)s3)C2)cc1C (stereo not given)	25.9µM*	-6.9%	0.0	u	-3.9%	-4.2%
CCS(=O)(=O)Nc1cccc(C(=C2CCCCC2)c2cnc[nH]2)c1	20.6µM*	-2.0%	29.0	u	10.9%	0.2%
COc1ccc(Nc2c(-c3cc(Br)ccc3O)nc3ncccn23)cc1OC	23.1µM*	x	x	18.4µM*	x	x
CN1Cc2cnnn2-c2ccccc2C1c1ccccc1 (stereo not given)	u	3.0%	5.6	-20.6%	10.0%	8.4%
CCOC(=O)C1(C)CCN1C(=O)c1cc(OC)c(OC)c(OC)c1 (stereo not given)	u	16.1%	32.6	u	x	15.5%
C/C=C1/C[C@@H](C)[C@](O)(CO)C(=O)OCC2=CCN3CC[C@@H](OC1=O)[C@@H]23	u	-6.7%	40.8	u	-6.3%	12.8%
O=C(CN1CCN(S(=O)(=O)c2cc(Br)ccc2Br)CC1)NCc1ccccc1Cl	u	-24.6%	-18.5	u	-5.3%	-8.9%
C=CCC1(CCCCC)C(=O)NC(=S)NC1=O	-20.4%	13.1%	15.1	3.7%	8.2%	5.0%
N#CC12c3ccccc3C(=O)N1Cc1cnnn1-c1ccccc12 (stereo not given)	-20.4%	-7.8%	0.3	-18.6%	x	2.4%
COC1C(O)C(OC2CC[C@]3(C=O)C4C(OC(C)=O)C[C@@]5(C)C(C6=CC(=O)OC6)CC[C@]5(O)C4CC[C@]3(O)C2)OC(C)C1OC(C)=O (stereo not given in full)	0.9%	x	x	8.8%	x	x
COC(=O)C(O)(c1ccc(N(C)C(=O)c2cccs2)cc1)C(F)(F)F (stereo not given)	u	-3.5%	22.8	3.26µM*	-6.2%	12.8%
Cc1ccccc1-c1nn2c(=O)cc(CN3CCN(C(=O)COc4ccccc4Cl)CC3)nc2s1	8.2µM*	x	x	18.4µM*	x	x
CC(C)(COC(=O)C(c1ccccc1)c1ccccc1)CN1CCOCC1	20.6µM*	5.5%	-6.9	u	4.7%	-4.4%
Fc1ccc(NC(=S)N2Cc3ccccc3-n3nncc3C2)cc1	u	0.9%	17.3	-5.1%	x	-0.8%
C[C@@H]1O[C@@H](O[C@H]2C[C@@H](O)[C@]3(CO)[C@@H]4C(CC[C@]3(O)C2)[C@@]2(O)CC[C@H](C3COC(=O)C3)[C@@]2(C)C[C@H]4O)[C@H](O)[C@H](O)[C@H]1O (stereo not given in full)	u	1.3µM*	-64.5*	-3.3%	-1.3%	5.17µM*

Bioassay records deposited in PubChem BioAssay by National Center for Advancing Translational Sciences (NCATS).
